# From PubChem BioAssay AID1979 (Broad Institute, 2009)
# Among all 300,000 compounds or so, about 1,700 (0.57%) were called active. Roughly 2% stayed inconclusive and do not appear here.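 Rule for the calls: active = growth inhibition above about 58% in most replicates (limit read from the data, passing the limit was not always enough); inconclusive = exactly half the replicates above a set limit; inactive = most replicates below a set limit.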 Shown is part of a subset that was picked to be rich in actives.
# Assay: Candida growth reduction under fluconazole – CaCi-2 strain, Alamar Blue fluorescence, primary screen (AID 1979);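 note: all wells also contain fluconazole at 8 µg/ml as a sub-toxic cotreatment; 0% = median of DMSO wells and 100% = median of geldanamycin control wells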
# Conditions: C. albicans CaCi-2 (fluconazole-resistant clinical isolate) + fluconazole, 48 h, hits give high values, concentration not given here
row,Compound,growth inhibition
1,COc1ccc(-c2cc(=O)oc3cc(OC(C)C(=O)NCC4CCC(C(=O)O)CC4)ccc23)cc1 (stereo not drawn),-4.33% (inactive)
2,COc1ccc(C2=NN(c3nc4ccccc4s3)C(=O)C2)cc1,94.5% (active)
3,Cc1cc(Nc2ccc(C(=O)N3CCCCC3)cc2)c2cccc(C)c2n1,2.84% (inactive)
4,Oc1c(Cl)cc(Cl)c(Cl)c1Cc1c(O)c(Cl)cc(Cl)c1Cl,110% (active)
5,Oc1ccccc1CN1CCN(C(c2ccccc2)c2ccccc2)CC1,-4.19% (inactive)
6,O=C1CCCN1C(=O)COc1ccc([N+](=O)[O-])cc1,4.3% (inactive)
7,OC(COCCC12CC3CC(CC(C3)C1)C2)CN1CCCCC1 (stereo not drawn),8.32% (inactive)
8,Cc1nc2ccccc2c(=O)n1Cc1ccc([N+](=O)[O-])cc1,-0.41% (inactive)
9,Cc1cccnc1NC(=O)Cn1c(=O)oc2ccccc21,-0.441% (inactive)
10,CCN(CC(=O)Nc1cc(Cl)ccc1C)C(=O)CSCc1ccc(C)cc1,-5.77% (inactive)
11,Cc1ccc(OCCC(=O)OCC(=O)N2c3ccccc3NC(=O)C2(C)C)cc1,-5.48% (inactive)
12,NC1=NC(c2ccc([N+](=O)[O-])cc2)N(c2ccc(F)cc2)C(N)=N1 (stereo not drawn),-2.27% (inactive)
13,CSc1nsc(SCC(=O)Nc2cc(C(=O)O)ccc2C)n1,17.7% (inactive)
14,CC1CC2=C(CC1/C=N/NC(N)=S)C(C)(C)CCC2 (stereo not drawn),26.2% (inactive)
15,Clc1ccc(Nc2ccc3ccccc3n2)cc1,-23.2% (inactive)
16,Cc1ccn2c(=O)nc(SCC(=O)NCc3ccc4c(c3)OCO4)nc2c1,1.59% (inactive)
17,O=C1c2ccccc2C(=O)c2c1cccc2N1CCN(C/C=C/c2ccccc2)CC1,8.05% (inactive)
18,COc1ccc(C(=O)C2CCCN(Cc3ccc4nonc4c3)C2)c(C)c1 (stereo not drawn),3.47% (inactive)
19,Cn1c(NN)nc2sc3c(c2c1=O)CCC3,87.2% (active)
20,CC12CCC(C(=O)N(NC(=O)c3ccccc3O)C1=O)C2(C)C (stereo not drawn),107% (active)

row,Compound,growth inhibition
1,O=C(c1ccc(Cl)s1)N(Cc1nnc(-c2ccccc2Cl)o1)C1CC1,-12.7% (inactive)
2,CCOC(=O)N1CCN(C(c2cccnc2)c2ccc3cccnc3c2O)CC1 (stereo not drawn),-9.67% (inactive)
3,C=CCn1c(CC(=O)Nc2cccc(OC)c2)nnc1SCC(=O)NC1CCCCC1,4.51% (inactive)
4,O=C(Nc1ccccc1Cl)Nn1cnnc1,16.1% (inactive)
5,CCN1C(=O)[C@H]2[C@@H](c3ccc(-c4ccc(F)cc4)cc3)N[C@@](Cc3ccccc3)(C(=O)OC)[C@H]2C1=O,-6.22% (inactive)
6,Cc1c(CCO)sc[n+]1CC(=O)OC12CC3CC(CC(C3)C1)C2,-19.8% (inactive)
7,Cc1ccc(NN=C2C(=O)OC(C)(C)OC2=O)c(C)c1,-5.58% (inactive)
8,COc1ccc(S(=O)(=O)NCc2cccnc2)cc1NC(=O)c1ccc(C)cc1,-3.27% (inactive)
9,O=C(NCc1ccccc1)C1=C[C@@H](c2ccccc2)C[C@@H](OCCCCO)O1,-5.03% (inactive)
10,Cc1cccc(C(=O)N2CCc3c([nH]c4ccccc34)C2CC(C)C)n1 (stereo not drawn),12.9% (inactive)
11,CCOC(=O)C1=C(c2ccccc2)NC(=O)NC1c1cc(OC)c(OC)cc1OC (stereo not drawn),111% (active)
12,CCOc1ccc(NC(=O)NNC(=O)c2ccc(Cl)cc2Cl)cc1,0.808% (inactive)
13,Cc1c(Cl)c([N+](=O)[O-])nn1Cc1ccc(C(=O)N/N=C\c2cc(Cl)ccc2O)o1,112% (active)
14,CCOc1cc(N2CCOCC2)c(OCC)cc1NC(=O)c1cc(C)nc2ccccc12,-4.82% (inactive)
15,O=C(Nc1nnc(C2COc3ccccc3O2)o1)c1ccc(F)cc1 (stereo not drawn),85.8% (active)
16,CCOC(=O)c1c(-c2ccccc2)oc2cc(Br)c(O)c(C=O)c12,99.6% (active)
17,COc1ccccc1-n1ccnc(SCC(=O)NC2CCCCC2)c1=O,-2.58% (inactive)
18,O=C(N/N=C/c1ccc2c(c1)OCO2)c1ccc(Cn2cc([N+](=O)[O-])cn2)o1,-1.68% (inactive)
19,CN(C)CCNC(=O)c1[nH]nc2c1CCc1ccccc1-2,-8.27% (inactive)
20,O=C(CCCCO)c1ccc(O)c(Cl)c1,-0.4% (inactive)

row,Compound,growth inhibition
1,CCc1ccc(S(=O)(=O)N/N=C\c2ccc([N+](=O)[O-])o2)cc1,13.3% (inactive)
2,CCOc1ccc(NC(=O)c2ccc(NC(=O)CN3C(=O)C(=O)N(CC(C)C)C3=O)cc2)cc1,-2.68% (inactive)
3,CC(=O)O[C@H]1CC[C@@]2(C)[C@@H](CC[C@@H]3[C@@H]2CC[C@]2(C)[C@@H](C(C)(C)O)C[C@@H]32)C1,1.13% (inactive)
4,CN(C)c1nc(NN)nc(Nc2ccc(F)cc2)n1,3.13% (inactive)
5,Cn1c(N2CCOCC2)c(C=O)c2ccccc21,-1.88% (inactive)
6,COc1ccc(-n2nnnc2-c2nc3ccccc3s2)cc1,-12.1% (inactive)
7,Cc1cccc(NS(=O)(=O)c2ccc(C(=O)NCC(C)(C)N3CCOCC3)cc2)c1C,-3.65% (inactive)
8,Cc1ccc(NNC(=O)c2cccs2)cc1Cl,94.7% (active)
9,CCc1nnc(NC(=O)CSc2nc(SC)ns2)s1,81.2% (active)
10,COc1cc(C(=O)OCC(=O)N(CC(C)C)C2CCS(=O)(=O)C2)ccc1OCC(C)C (stereo not drawn),5.68% (inactive)
11,CCN1C(=O)[C@H]2[C@@H](c3ccc(-c4ccc(OC)cc4)cc3)N[C@@](Cc3ccccc3)(C(=O)OC)[C@H]2C1=O,3.17% (inactive)
12,O=C(NNC(=S)NCc1ccco1)C(c1ccccc1)c1ccccc1,15.6% (inactive)
13,OCCCNc1nc(-c2ccccc2)c2cc(Cl)ccc2n1,14.2% (inactive)
14,O=C1N[C@@H](Cc2ccccc2)C(=O)N2[C@H]1C[C@]1(Br)c3ccccc3N(S(=O)(=O)c3ccccc3)[C@H]21,4.33% (inactive)
15,Cc1ccc(NS(=O)(=O)c2ccc(C)c(NC(=O)COc3ccc4ccccc4c3)c2)c(C)c1,31.8% (inactive)
16,NC(=O)C1CCN(C(=O)COc2ccc3c4c(c(=O)oc3c2)CCC4)CC1,-1.66% (inactive)
17,COc1ccccc1NC(=O)COC(=O)c1ccccc1SCC(=O)N1CCCC1,4.29% (inactive)
18,Cc1oc2c(F)c(F)c(F)c(F)c2c1S(=O)(=O)Nc1cccc(C(F)(F)F)c1,84.7% (active)
